Compound activity as filed in PubChem.
Most compounds without a hit are left out; they make up all but 6.9% or so of the library.
CSC inhib: cancer stem cell viability inhibitors, primary screen, luminescence | cancer stem cell-like cells viability | inhibition, % at 7.5 µM | actives 1.1% (n = 300,000) | AID 2717, 2010; in the data active = inhibition above about 75%; inconclusive = no clear call, values can overlap the other calls; tested in HMLE shEcad cells
Beta apoptosis: inhibitors of cytokine-induced beta cell apoptosis, primary screen, luminescence; protection from apoptosis, % (no concentration beside the values); AID 435005, 2010; INS-1E cytokine-induced death, ATP luminescence, 48 h; percent of positive-control rescue, neutral wells zero; actives 0.8% (n = 300,000);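 active = Every replicate reaches about 75%, or at least half do and their mean reaches it too, limit read from the data; inconclusive = At least half of replicates reach the limit but their mean does not; inactive = Under half of replicates reach the limit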;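 also: 0% = cytokine-treated negative control wells and 100% = positive control rescue; higher means more ATP so stronger rescue from cytokine killing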
Mdm2 MdmX PPI: inhibitors of human Mdm2-MdmX association, primary screen, cell-based, luminescence, split luciferase, SaOS-2, uHTS | AID 485346, 2010 | actives 3% (n = 330,000) | SaOS-2 split-luciferase Mdm2/MdmX complementation | inhibition, % at 8 µM;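 active = inhibition of at least 50% at 8 µM in the primary screen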
Target sequence (O15151 whole entry, looked up): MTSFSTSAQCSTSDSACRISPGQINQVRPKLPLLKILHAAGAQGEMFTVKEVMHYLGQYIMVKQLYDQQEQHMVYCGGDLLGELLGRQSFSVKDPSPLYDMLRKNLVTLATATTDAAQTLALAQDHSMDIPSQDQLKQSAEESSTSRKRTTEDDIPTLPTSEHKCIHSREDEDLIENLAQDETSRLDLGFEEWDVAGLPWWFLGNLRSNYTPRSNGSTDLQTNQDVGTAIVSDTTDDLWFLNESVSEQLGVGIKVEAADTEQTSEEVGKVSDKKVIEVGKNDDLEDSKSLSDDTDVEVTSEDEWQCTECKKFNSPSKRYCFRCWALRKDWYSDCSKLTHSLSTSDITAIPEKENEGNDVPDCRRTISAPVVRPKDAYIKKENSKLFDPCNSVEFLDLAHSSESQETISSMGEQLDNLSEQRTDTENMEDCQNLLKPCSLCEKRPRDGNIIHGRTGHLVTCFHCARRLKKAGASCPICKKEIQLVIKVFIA
Target sequence (Q00987 whole entry, looked up): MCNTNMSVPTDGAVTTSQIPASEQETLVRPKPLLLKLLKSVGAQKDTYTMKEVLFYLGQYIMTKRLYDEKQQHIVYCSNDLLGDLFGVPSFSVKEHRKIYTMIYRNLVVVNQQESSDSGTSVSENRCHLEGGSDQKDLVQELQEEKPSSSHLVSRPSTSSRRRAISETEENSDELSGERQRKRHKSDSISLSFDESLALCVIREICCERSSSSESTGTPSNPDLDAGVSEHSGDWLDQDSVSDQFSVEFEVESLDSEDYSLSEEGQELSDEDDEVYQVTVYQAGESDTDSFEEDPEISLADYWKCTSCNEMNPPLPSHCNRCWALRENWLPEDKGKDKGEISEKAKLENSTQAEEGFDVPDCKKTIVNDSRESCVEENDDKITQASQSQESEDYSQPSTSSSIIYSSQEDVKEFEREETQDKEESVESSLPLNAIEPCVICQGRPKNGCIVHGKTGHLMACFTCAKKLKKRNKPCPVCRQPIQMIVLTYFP
MPTP block: mitochondrial permeability transition pore inhibitors, primary screen, biochemical, isolated mouse mitochondria, absorbance | inhibition, % at 10 µM | AID 602449, 2012 | actives 1.4% (n = 360,000) | Ca2+ swelling absorbance, 30 min;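 active = inhibition of 50% or more, scaled per plate between neutral and stimulator controls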;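 also: 0% = DMSO wells given calcium and 100% = 1 mM EGTA wells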
GRIN3A LBD mod: binders of NR3A ligand-binding domain, primary screen, biophysical, differential scanning fluorimetry, uHTS. Glutamate receptor ionotropic, NMDA 3A (GRIN3A) ligand-binding domain. NR3A LBD differential scanning fluorimetry, Tm shift; 0% = protein alone, 100% = glycine-bound protein. Tm shift relative to glycine control, % at 25 µM. actives 2.5% (n = 340,000). AID 1259313, 2017;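 active = melting temperature shift of at least 10% of the positive control shift, at one fixed dose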
SKKanGAS inh: S. pyogenes SKKanGAS growth inhibitors in kanamycin, primary screen, streptokinase expression inhibitor project, SKKanGAS strain, BacTiter-Glo luminescence; 6 h; inhibition, % at 7.5 µM; actives 1.3% (n = 300,000); AID 1662, 2009;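 active = mean replicate score, as percent of positive control median, at least 50; inconclusive = mean below 50 but one replicate at or above 50; inactive = mean and every replicate below 50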;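 also: strain carries kanamycin resistance gene driven by streptokinase promoter and grows in 40 µg/ml kanamycin; loss of luminescence reflects streptokinase promoter inhibition or plain growth inhibition; 0% = median of DMSO wells and 100% = positive control at its reference dose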
* = called active by the depositor; ? = inconclusive; · = no result shown.

SMILES	CSC inhib	Beta apoptosis	Mdm2 MdmX PPI	MPTP block	GRIN3A LBD mod	SKKanGAS inh
COc1ccc2cc3cc(C(=O)Nc4ccc5c(c4)OCCO5)oc3nc2c1	44.2	17.1	35.9	1.9	26.3*	10.2
CC(=O)Nc1c(Cl)cc(Cl)c2c1Cc1cc(Cl)ccc1-2	·	·	·	2.5	-1.9	·
Cc1ccnc(Nc2nc(-c3ccc(O)cc3)cs2)c1	16.8	·	-27.7	5.5	17.9*	-2.1
CCOCCCNC(=O)CSc1nnc(-c2ccc(S(=O)(=O)N3CCCC3)cc2)n1C	-12.1	-1.5	10.2	-1.6	2.8	-5.8
O=C(COCC(=O)Nc1cccc(C(F)(F)F)c1)Nc1cccc(C(F)(F)F)c1	76.6*	-10.2	-4.5	14.5	9.9	-3.6
COc1ccc([C@H]2CC(=O)C=C(c3ccc(C)c(F)c3)C2)cc1	5.9	-2.5	-28.7	-1.1	-2.7	·
O=C(Nc1nc(-c2cccs2)cs1)c1ccc(Cl)cc1	42.9	1.4	0.8	0.2	10.7*	16.4
COc1ccc(OC)c(/C=C2\Oc3cc(OCC(=O)N4CCC(C(=O)O)CC4)ccc3C2=O)c1	-3.4	-3.9	23.2	-1.9	-0.5	26.4
CN(C)/C=C(\C=N\OCc1ccc(Cl)cc1Cl)C(=O)Nc1ccc(Cl)c(Cl)c1	85.0*	-0.6	4.8	14.7	·	112.8*
Cc1ccc2nc(-c3ccc(NS(=O)(=O)c4ccc(F)cc4)cc3)sc2c1	·	4.4	-126.7	24.7	30.9*	76.1*
CC(=O)Nc1ccc(C2C(=O)c3ccccc3C2=O)cc1	-1.4	-4.3	9.6	1.6	2.3	50.9*
O=C(NC(=S)Nc1cc([N+](=O)[O-])ccc1O)C1CC1	5.2	4.2	-9.0	-0.5	-18.5	27.9
CCCCOc1ccc(CSC(CC(=O)O)C(=O)O)cc1 (stereo not drawn)	-17.7	2.9	2.8	1.8	3.9	2.1
CCc1ccccc1NC(=S)Nn1cnnc1	3.4	-5.4	-5.3	1.2	·	·
COc1ccc(N2CSC3=C(C#N)C(c4cccs4)CC(=O)N3C2)cc1 (stereo not drawn)	-1.3	-2.0	16.7	2.0	18.6*	0.1
CC(=O)c1cnc2nc(SCc3ccc(Cl)cc3)nn2c1C	-11.6	-0.3	1.2	0.1	-3.2	2.4
CN(C)CCCN1C(=O)c2cccc3c(Br)ccc(c23)C1=O	13.7	12.8	28.6	0.2	0.5	7.7
CCCCS(=O)(=O)CC(COc1ccccc1)OC(=O)c1ccccc1 (stereo not drawn)	9.2	-7.2	13.8	-0.7	13.6*	-3.4
Cc1nnc(NC(=O)c2ccc(N3CCCC3=O)cc2)s1	·	·	3.4	-1.3	1.0	·
CC(C)(C)c1ccc(C(=O)Nc2ccc(F)cc2)s1	27.9	-2.8	-181.1	21.5	-17.2	53.1*
Clc1ccc(-c2csc3ncnc(NCCN4CCOCC4)c23)cc1	12.6	0.4	45.3	-0.3	-2.7	-7.3
Cc1ccc(C(=O)NNC(=O)c2ccco2)cc1	3.9	0.1	-15.6	-1.9	-2.1	2.8
Cc1ccc(S(=O)(=O)N2CCOC2CNC(=O)C(=O)NCCCN2CCOCC2)cc1 (stereo not drawn)	1.6	-5.2	5.6	1.1	0.3	-3.2
CCn1cc(S(=O)(=O)NCc2ccccc2Br)cn1	-10.9	-4.9	-11.1	-0.3	-0.3	-7.6
Cc1nn(C)cc1C(=O)Nc1cc(Oc2ccc(Cl)cc2)cc([N+](=O)[O-])c1	-0.7	4.7	21.3	4.3	17.3*	-8.4
SMILES	CSC inhib	Beta apoptosis	Mdm2 MdmX PPI	MPTP block	GRIN3A LBD mod	SKKanGAS inh
COc1cccc(NCc2cc(=O)oc3cc(C)c(O)cc23)c1	-9.9	3.8	-17.5	-0.1	-12.8	99.4*
CCC1(CC)Cc2ccccc2C(=O)N1	-3.9	3.1	-4.6	2.2	0.5	0.7
Clc1cccc(/C=N/Nc2ncnc3ccccc23)c1	-1.6	3.1	-28.9	0.6	14.1*	4.8
O=S1(=O)CC=C(CSC(=S)NC2CCS(=O)(=O)C2)C1 (stereo not drawn)	6.2	-11.0	30.5	-2.7	1.0	·
O=C1c2ccccc2C(=O)N1/N=C/c1ccc(O)c(O)c1	13.4	2.2	-5.1	0.8	19.0*	-4.7
O=C(NC(=S)NC1CCCCC1)c1ccccc1[N+](=O)[O-]	20.6	-0.5	4.5	1.4	17.8*	0.4
Cc1ccc2oc(=O)c3cnn(CC(=O)NCCC(C)C)c3c2c1	-1.2	-6.0	18.2	1.6	12.8*	3.5
CCCCCNCC(=O)Nc1cccc(C(=O)Nc2cccc(C(F)(F)F)c2)c1	93.3*	32.2	39.0	8.2	-4.5	5.3
COc1ccccc1Nc1nc(N)nc(CN2CCN(c3ccccc3F)CC2)n1	-12.3	-1.0	-13.0	-1.0	0.8	62.4*
C#CCOCCOCCOCCNc1nc(N2CCN(C(=O)[C@H](CCCN=C(N)N)n3cc(C(N)[C@@H](C)CC)nn3)CC2)nc(N2CCN(C(=O)[C@H](CCC(=O)O)n3cc([C@@H](N)CCCCN)nn3)CC2)n1 (stereo partly drawn)	-11.3	-0.9	-13.4	0.1	0.5	·
O=C(COC(=O)c1ccccc1SCC(=O)N1CCCC1)Nc1ccccc1C(F)(F)F	·	-6.4	10.4	0.4	-1.0	-1.1
O=C(Nc1cccc(-c2nc3ccccc3s2)c1)c1cccs1	61.5	-2.6	-18.8	18.4	11.8*	-1.5
O=C(CSc1n[nH]c(-c2ccccc2)n1)c1ccc(O)c(O)c1	·	·	2.5	2.1	12.0*	4.9
CCn1c(-c2ccccc2)c[nH]c1=S	·	-6.6	-1.3	-2.8	0.2	72.5*
Cc1cc(N2C(=O)C(O)=C(C(=O)c3cc4ccccc4o3)C2c2cccc(Cl)c2)no1 (stereo not drawn)	14.0	1.6	29.4	-0.1	-3.5	83.3*
O=C(NC(=S)Nc1cccc(Cl)c1N1CCCCC1)c1ccco1	77.2*	7.9	12.6	14.5	-0.8	36.3
O=C(Nc1ccc2ncccc2c1)c1cccc(Br)c1	-13.4	-1.2	-151.0	4.4	22.4*	-6.9
CNC(CC(C)C)C(=O)NC1C(=O)NC(CC(N)=O)C(=O)NC2C(=O)NC3C(=O)NC(C(=O)NC(C(=O)O)c4cc(O)cc(O)c4-c4cc3ccc4O)C(O)c3ccc(c(Cl)c3)Oc3cc2cc(c3OC2OC(CO)C(O)C(O)C2OC2CC(C)(N)C(O)C(C)O2)Oc2ccc(cc2Cl)C1O (stereo not drawn)	-4.8	·	·	-1.1	-2.4	101.8*
O=C(CSc1nnc(-c2c[nH]c3ccccc23)n1C1CC1)NC1CCS(=O)(=O)C1 (stereo not drawn)	·	·	·	-0.6	·	·
CCc1nnc(SCC(=O)Nc2ccc3ccccc3c2)n1N	-0.5	-1.1	12.7	0.6	-1.1	·
O=C(NCc1ccccc1)c1cc(C2CCCCN2S(=O)(=O)c2cccc3cccnc23)on1 (stereo not drawn)	·	·	·	0.6	·	·
